SMARCA2 activ: activators of SMARCA2 function; activation, % at 9.1 µM; MG213 cells, MMTV-luciferase reporter, dexamethasone, overnight; 370,000 tested, 1% active; in the data active = activation above about 7.8%
Dyrk1A ADPGlo: Dyrk1A (rat) kinase inhibition | ADP-Glo luminescence, NFATc1 peptide | inhibition, % at 12.5 µM | 310,000 tested, 0.43% active; in the data active = inhibition above about 50%
esBAF inh: SWI/SNF esBAF complex inhibition; mouse ES cells, Bmi1-luciferase knock-in reporter, 24 h; 100% = twice the neutral-well signal; reporter increase, % at 12.5 µM; 350,000 tested, 2% active; AID 602393; in the data active = activation above about 40%; inconclusive = no clear call, values can overlap the other calls;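 note: a rise in the Bmi1 reporter signal indicates esBAF inhibition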
dFosB act-1: activators of mouse delta FosB homodimer; P13346; AID 493131; 340,000 tested, 0.99% active; purified delta FosB, TAMRA-CDK5 oligo fluorescence polarization; percent of positive-control signal above neutral wells; activation, % at 25 µM;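 active = mean activation above about 17%, with every replicate also reaching it, limit read from the data, passing the limit was not always enough; inconclusive = only one of the two conditions met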
Target sequence (P13346 whole entry, looked up): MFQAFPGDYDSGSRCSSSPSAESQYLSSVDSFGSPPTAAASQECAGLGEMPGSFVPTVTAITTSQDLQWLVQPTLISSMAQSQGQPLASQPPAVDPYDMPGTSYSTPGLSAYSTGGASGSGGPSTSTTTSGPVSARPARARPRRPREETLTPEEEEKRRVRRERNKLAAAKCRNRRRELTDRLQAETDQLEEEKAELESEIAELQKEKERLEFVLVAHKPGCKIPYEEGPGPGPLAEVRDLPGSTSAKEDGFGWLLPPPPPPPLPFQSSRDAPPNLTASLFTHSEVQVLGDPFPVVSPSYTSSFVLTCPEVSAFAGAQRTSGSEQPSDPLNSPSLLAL
CDK5 p35 inh: blocks human CDK5/p35 kinase activity | Q00535+Q15078 | Recombinant CDK5/p35, ADP-Glo luminescence, 60 min | inhibition, % at 10 µM | 330,000 tested, 0.01% active | AID 488839;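 active = highest replicate inhibition of at least 50% and at least 75% of replicates reaching 50%; inconclusive = only one of the two criteria met; inactive = both criteria failed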
Rtt109 Vps75: blocks Candida albicans Rtt109/Vps75 acetyltransferase activity; 330,000 tested, 0.16% active; AID 540336; inhibition, % at 34.9 µM; purified Rtt109/Vps75, ThioGlo CoA-SH fluorescence, 4 h;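 active = inhibition of at least 50% in every replicate; inconclusive = best replicate reaches 50% inhibition but some replicates fall short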
Target sequence (Q5AAJ8 whole entry, looked up): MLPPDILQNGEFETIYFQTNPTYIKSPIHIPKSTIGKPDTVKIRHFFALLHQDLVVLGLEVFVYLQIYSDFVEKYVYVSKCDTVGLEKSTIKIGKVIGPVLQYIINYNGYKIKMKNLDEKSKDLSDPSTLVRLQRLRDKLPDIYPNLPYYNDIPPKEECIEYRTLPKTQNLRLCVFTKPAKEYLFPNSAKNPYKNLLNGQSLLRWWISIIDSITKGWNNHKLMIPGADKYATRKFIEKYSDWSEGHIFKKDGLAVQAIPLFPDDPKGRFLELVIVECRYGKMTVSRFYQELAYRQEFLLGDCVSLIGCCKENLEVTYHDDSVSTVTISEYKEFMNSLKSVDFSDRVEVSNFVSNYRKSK
dFosB act-2: delta FosB (mouse) homodimer activation; activation, % at 24.9 µM; 2,400 tested, under 10 active; purified delta FosB, TAMRA-CDK5 oligo fluorescence polarization; normalised: neutral wells 0, positive control 100; shares compounds with dFosB act-1;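 active = highest replicate activation at or above 34% and every replicate reaching that threshold; inconclusive = meets only one of the two criteria; inactive = meets neither criterion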;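 note: higher polarization means more probe DNA bound by delta FosB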
Of the large screens only hits and unclear results are named; the others gave an inactive call (follow-up assays come after a bar, where shown). Rows were chosen to be rich in hits. Some 3.2% of all compounds tested hit in one or more screens of this group.

O=C(COC(=O)c1cc(Br)ccc1O)Nc1ccc2c(c1)OCO2	dFosB act-1 43.5 (no result: Dyrk1A ADPGlo) | dFosB act-2 inactive
COCCn1c(C)cc(C(=O)CSc2cc(C)c3ccccc3n2)c1C	none (no result: Rtt109 Vps75)
CC(C)NC(=O)N(C)C[C@@H]1Oc2ccc(NC(=O)Cn3cnnn3)cc2C(=O)N([C@@H](C)CO)C[C@@H]1C	none (no result: SMARCA2 activ, Dyrk1A ADPGlo, dFosB act-1, CDK5 p35 inh, Rtt109 Vps75)
CCOC(=S)N/C(=N\S(=O)(=O)c1ccccc1)c1ccccc1	none
CC(C)c1ccc(NC(=O)C2CC(=O)Nc3nc4ccccc4n32)cc1 (centres undefined)	dFosB act-1 81.3 (no result: esBAF inh) | dFosB act-2 inactive
Cc1cc(C)cc(NC(=O)CCc2nc3ccccc3[nH]2)c1	dFosB act-1 28.2 | dFosB act-2 inactive
Cc1cc(C)c2sc(N(CCCN(C)C)C(=O)CN3C(=O)c4ccccc4C3=O)nc2c1	dFosB act-1 30.7 | dFosB act-2 inactive
COc1ccc2oc(C(=O)OCC(=O)NCCc3ccc(S(N)(=O)=O)cc3)c(C)c2c1	dFosB act-1 25.7 (no result: Dyrk1A ADPGlo) | dFosB act-2 inactive
O=C(Nc1ccccc1Cl)N(Cc1nc2ccccc2c(=O)[nH]1)Cc1cccs1	dFosB act-1 33.1 (no result: esBAF inh) | dFosB act-2 inactive
CCCN1C[C@H](C)[C@H](OC)CN(C)C(=O)c2cc(NC(=O)c3ccno3)ccc2OC[C@H]1C	none (no result: SMARCA2 activ, Dyrk1A ADPGlo, dFosB act-1, CDK5 p35 inh, Rtt109 Vps75)
O=c1[nH]cnc2c1sc1nc(C(F)F)cc(-c3ccccc3)c12	dFosB act-1 32.4 (no result: Dyrk1A ADPGlo) | dFosB act-2 inactive
O=C(CNC(=O)c1n[nH]c2ccccc12)Nc1ccc(F)c(F)c1F	dFosB act-1 23.0 (no result: Dyrk1A ADPGlo) | dFosB act-2 inactive
C[C@H]1CCCCO[C@H](CN(C)S(=O)(=O)c2cn(C)cn2)[C@@H](C)CN([C@@H](C)CO)C(=O)c2cc(NC(=O)CCC(F)(F)F)ccc2O1	none (no result: SMARCA2 activ, Dyrk1A ADPGlo, dFosB act-1, CDK5 p35 inh, Rtt109 Vps75)
CCOc1ccc(/C=N/NC(=O)c2ccc(Cn3cc([N+](=O)[O-])cn3)o2)cc1	none
C[C@@H]1CCCCO[C@@H](CN(C)Cc2ccc(C(F)(F)F)cc2)[C@H](C)CN([C@@H](C)CO)C(=O)c2cc(NS(=O)(=O)c3ccc(Cl)cc3)ccc2O1	none (no result: SMARCA2 activ, Dyrk1A ADPGlo, dFosB act-1, CDK5 p35 inh, Rtt109 Vps75)
COc1ccc(C(=O)Nc2ccc3c(c2)C(=O)NC3=O)cc1	dFosB act-1 49 | dFosB act-2 inactive
CNc1c(NS(=O)(=O)c2ccc(Br)cc2)c(=O)oc2ccccc12	dFosB act-1 99 | dFosB act-2 inactive
O=C(CCS(=O)(=O)c1ccc(Cl)cc1)NCCN1C(=O)S/C(=C\c2ccccc2F)C1=O	none (no result: esBAF inh)
Cc1ccc(NC(=O)COC(=O)c2cccc(N3C(=O)c4ccccc4C3=O)c2)cc1	dFosB act-1 49.9 (no result: esBAF inh) | dFosB act-2 inactive
COc1ccc(NC(=O)COC(=O)c2ccc3c(c2)OCCO3)cc1OC	dFosB act-1 48.2 (no result: Dyrk1A ADPGlo) | dFosB act-2 inactive
COc1ccc(S(=O)(=O)N2CCN(c3nc(-c4cccnc4)nc4ccccc34)CC2)cc1	dFosB act-1 17.8 | dFosB act-2 inactive
O=C(Nc1ccc(Cl)cc1)N(Cc1nc2ccccc2c(=O)[nH]1)Cc1cccs1	none (no result: esBAF inh)
COc1cccc(NC(=O)N2C[C@H](O)COC[C@H]3O[C@@H](CC(=O)NCc4ccccc4F)CC[C@@H]32)c1	none (no result: SMARCA2 activ, Dyrk1A ADPGlo, dFosB act-1, CDK5 p35 inh, Rtt109 Vps75)
Cc1ccc(NC(=O)Cn2c(=O)c3cccn3c3ccccc32)c(C)c1	dFosB act-1 45.7 | dFosB act-2 inactive
O=C(OCc1nc2ccccc2s1)c1ccccc1O	none (no result: esBAF inh)
COc1cc(OC)cc(C(=O)NC(=S)Nc2ccc3[nH]c(=O)[nH]c3c2)c1	dFosB act-1 24 | dFosB act-2 inactive
COc1ccc(Cn2c(=O)[nH]c3cc(C(=O)N4CCN(c5ccccc5F)CC4)ccc3c2=O)cc1	dFosB act-1 17.8 | dFosB act-2 inactive
CC(=O)N(C)C[C@@H]1Oc2cc(C#Cc3ccc(F)cc3)ccc2S(=O)(=O)N([C@@H](C)CO)C[C@H]1C	none (no result: SMARCA2 activ, Dyrk1A ADPGlo, dFosB act-1, CDK5 p35 inh, Rtt109 Vps75)
NS(=O)(=O)c1ccc(NC(=O)c2cccc(N3C(=O)c4ccccc4C3=O)c2)cc1	dFosB act-1 111.3 | dFosB act-2 inactive
CC(=O)c1ccc(NC(=O)c2ccc(NC(=O)c3ccco3)cc2)cc1	dFosB act-1 93 (no result: SMARCA2 activ) | dFosB act-2 inactive
COCCCNC(=O)CSC1=Nc2ccccc2C2=NC(c3ccccc3)C(=O)N12 (centres undefined)	none
Cc1ccc(OCCn2c(C)c(/C=N/n3cnnc3)c3ccccc32)cc1	dFosB act-1 31.2 | dFosB act-2 inactive
COc1ccccc1-n1c(SC)nc2c(sc(=S)n2-c2ccccc2)c1=O	dFosB act-1 24.2 | dFosB act-2 inactive
COc1ccc(CC(=O)N2CCc3ccccc3C2)cc1	none
C[C@H]1CN([C@@H](C)CO)C(=O)CCCn2cc(nn2)CO[C@H]1CN(C)C(=O)Nc1cccc(Oc2ccccn2)c1	none (no result: SMARCA2 activ, Dyrk1A ADPGlo, dFosB act-1, CDK5 p35 inh, Rtt109 Vps75)
O=C(Nc1ccc2c(c1)[C@H]1C[C@@H](CC(=O)N3CCc4ccccc4C3)O[C@@H](CO)[C@H]1O2)C1CCC1	none (no result: SMARCA2 activ, Dyrk1A ADPGlo, dFosB act-1, CDK5 p35 inh, Rtt109 Vps75)
Clc1ccc(CSc2ncn[nH]2)cc1	none
N#C/C(=C\c1c[nH]c2ccccc12)C(=O)Nc1ncc(Cc2ccc(Cl)cc2Cl)s1	dFosB act-1 30.5 (no result: esBAF inh) | dFosB act-2 inactive
COc1ccc(C)cc1S(=O)(=O)Nc1cccc(-c2ccc(N3CCCCCC3)nn2)c1	esBAF inh inconclusive
Cc1noc(C)c1S(=O)(=O)Nc1ccc2c(c1)C(=O)N([C@@H](C)CO)C[C@H](C)[C@@H](CN(C)S(C)(=O)=O)O2	none (no result: SMARCA2 activ, Dyrk1A ADPGlo, dFosB act-1, CDK5 p35 inh, Rtt109 Vps75)
COc1ccc(CN(C)C[C@H]2Oc3ccc(NC(=O)CCN4CCOCC4)cc3C(=O)N([C@H](C)CO)C[C@@H]2C)cc1	none (no result: SMARCA2 activ, Dyrk1A ADPGlo, dFosB act-1, CDK5 p35 inh, Rtt109 Vps75)
COc1ccc(S(=O)(=O)N(C)C[C@@H]2Oc3ccc(N(C)C)cc3C(=O)N([C@@H](C)CO)C[C@H]2C)cc1	none (no result: SMARCA2 activ, Dyrk1A ADPGlo, dFosB act-1, CDK5 p35 inh, Rtt109 Vps75)
COc1cccc(C(=O)Nc2ccc3c(c2)C(=O)NC3=O)c1	dFosB act-1 23 | dFosB act-2 inactive
CC(C)CC#Cc1cnc2c(c1)C(=O)N([C@@H](C)CO)C[C@H](C)[C@@H](CN(C)Cc1ccccn1)O2	none (no result: SMARCA2 activ, Dyrk1A ADPGlo, dFosB act-1, CDK5 p35 inh, Rtt109 Vps75)
COCCn1c(COc2ccc(OC)cc2)nc2ccccc21	none
CCOc1cccc(C(=O)Nc2ccc3[nH]ncc3c2)c1	none
O=C(Nc1nnc(CSCc2ccc(Cl)cc2)s1)c1cccc([N+](=O)[O-])c1	none (no result: esBAF inh)
COc1cccc(NC(=S)NC(=O)/C=C/c2ccc(F)cc2)c1	dFosB act-1 34.0 | dFosB act-2 inactive
O=C(NCC1CC1)[C@H]1[C@H](CO)[C@H]2Cn3c(ccc(-c4cncnc4)c3=O)[C@H]2N1C(=O)NC1CCCC1	none (no result: SMARCA2 activ, Dyrk1A ADPGlo, dFosB act-1, CDK5 p35 inh, Rtt109 Vps75)
COc1ccc(/C=C/C(=O)OCC(=O)Nc2ccc3c(c2)OCO3)cc1	dFosB act-1 28.1 (no result: Dyrk1A ADPGlo) | dFosB act-2 inactive
NS(=O)(=O)c1ccc(NC(=O)c2ccc3c(c2)CCN3S(=O)(=O)c2ccccc2)cc1	dFosB act-1 32.4 | dFosB act-2 inactive
